Where “and” joins values, the source holds several entries; their conditions need not be identical. Equal values may be shown once. Records with an inconclusive call do not appear. Entries that show only a call come without a potency. Calls of active or inactive are those of the source. Unless noted, calls follow the shape of the dose curve; as a rule, active = well fitted curve in the direction sought with a large enough effect; inconclusive = small, poorly fitted or top-dose-only effect, or another doubt; inactive = no such curve, though single readings can be large; an effect the other way counts as inactive or inconclusive.
Legend:
[1] = Cell Viability - HUV-EC-C (AID 542); also: nearly all actives have a fitted effect of over 35% in size
Procedure, shortened: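 qHTS cytotoxicity: HUV-EC-C, 1000 cells/well, 5 hr settle, compound 40 hr 37 °C, CellTiter-Glo, luminescence. AC50 via Hill equation.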

[2] = Cell Viability - H-4-II-E (AID 543); also: nearly all actives have a fitted effect of over 35% in size; also: potency is read from the fitted curve at half-maximal effect
Procedure, shortened: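 Luminescent ATP signal (CellTiter-Glo) served as the viability read-out, with cytotoxicity seen as a concentration-dependent ATP drop. Cells were treated for 40 hours in complete medium. AC50 values derive from Hill-equation modelling.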

[3] = MultiTox-Fluor Cytotoxicity Assay - LYMP1-002 - Dead Cells (AID 960); also: nearly all actives have a fitted effect of over 60% in size
Procedure, shortened: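 LYMP1-002 cells 2500/well; 5 hr 37 C pre-incubation; compound 16 hr 37 C; MultiTox-Fluor reagent 60 min RT; dead-cell fluor Ex/Em 485/520. Norm. to DMSO (0%) vs 15 uM tetraoctylammonium bromide (100%); Hill AC50.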

[4] = Cell Viability - LYMP2-005 (AID 967)
Procedure, shortened: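 CellTiter-Glo luminescence (cellular ATP) read-out; LYMP2-005 lymphoblastoid cells, 2500/well, 5 h pre-incubation, then 24 h compound exposure at 37 C in complete medium. Tetraoctylammonium bromide positive control; AC50 by standard Hill fit.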

[5] = molecular target: Estrogen receptor (Homo sapiens) (UniProt P03372); assay: qHTS assay for small molecule agonists of estrogen receptor alpha signaling (AID 588514; calls by dose curve; also: nearly all actives have a fitted effect of over 70% in size; also: potency is read from the fitted curve at half-maximal effect)
Estrogen receptor (Homo sapiens), sequence (P03372 whole entry, looked up): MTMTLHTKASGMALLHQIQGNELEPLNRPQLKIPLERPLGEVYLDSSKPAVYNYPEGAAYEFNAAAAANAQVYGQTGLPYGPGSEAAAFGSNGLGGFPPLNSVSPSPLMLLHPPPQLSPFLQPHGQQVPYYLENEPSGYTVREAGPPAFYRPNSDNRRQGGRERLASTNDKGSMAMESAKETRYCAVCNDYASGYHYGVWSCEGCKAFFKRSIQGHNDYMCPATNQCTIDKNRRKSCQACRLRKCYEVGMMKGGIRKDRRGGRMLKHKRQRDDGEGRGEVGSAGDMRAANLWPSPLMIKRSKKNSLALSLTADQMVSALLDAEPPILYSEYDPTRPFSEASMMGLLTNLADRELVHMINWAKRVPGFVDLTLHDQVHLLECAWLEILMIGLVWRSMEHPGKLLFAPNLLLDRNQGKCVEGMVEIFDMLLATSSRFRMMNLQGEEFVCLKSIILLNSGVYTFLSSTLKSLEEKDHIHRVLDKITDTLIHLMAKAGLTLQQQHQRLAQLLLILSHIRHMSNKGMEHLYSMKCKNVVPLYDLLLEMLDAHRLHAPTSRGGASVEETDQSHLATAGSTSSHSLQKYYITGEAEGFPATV
Procedure, shortened: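 Cells were plated at 5000/well, incubated 4 hrs at 37 C, dosed with compound titration series, incubated 18 hrs at 37 C, loaded with CCF4 dye for 2 hrs at RT, then fluorescence was read.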

[6] = molecular target: Bile acid receptor (Homo sapiens) (UniProt Q96RI1); assay: qHTS assay for small molecule agonists of farnesoid X receptor signaling (AID 588527; calls by dose curve); details: HEK293T FXR-UAS-bla, beta-lactamase ratio, 16 h; stronger effect = higher value
Bile acid receptor (Homo sapiens), sequence (Q96RI1 whole entry, looked up): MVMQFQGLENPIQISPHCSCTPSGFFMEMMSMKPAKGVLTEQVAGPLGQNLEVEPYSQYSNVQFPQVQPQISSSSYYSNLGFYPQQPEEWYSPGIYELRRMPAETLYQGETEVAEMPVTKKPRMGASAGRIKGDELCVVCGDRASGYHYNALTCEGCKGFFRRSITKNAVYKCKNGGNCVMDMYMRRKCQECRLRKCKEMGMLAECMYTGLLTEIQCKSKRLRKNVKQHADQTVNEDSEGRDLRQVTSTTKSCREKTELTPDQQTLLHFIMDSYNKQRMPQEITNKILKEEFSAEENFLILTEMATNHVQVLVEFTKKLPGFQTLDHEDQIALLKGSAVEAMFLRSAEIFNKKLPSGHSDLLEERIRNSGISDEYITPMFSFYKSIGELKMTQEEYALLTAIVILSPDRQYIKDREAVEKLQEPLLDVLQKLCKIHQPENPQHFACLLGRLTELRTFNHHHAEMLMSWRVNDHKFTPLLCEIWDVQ
Procedure, shortened: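 Quantitative HTS used FXR-UAS-bla HEK293T cells with 16 h compound incubation at 37 C. EC50 values came from concentration-response curves normalized to chenodeoxycholic acid.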

[7] = molecular target: Glucocorticoid receptor (Homo sapiens) (UniProt P04150); assay: qHTS assay for small molecule agonists of glucocorticoid receptor signaling (AID 588532; active = well fitted curve in the direction sought with a large enough effect in the signal ratio, with a control signal flat; the % refers to the signal ratio); details: HeLa MMTV-bla, beta-lactamase ratio, agonist, 18 h; stronger effect = higher value; percent of dexamethasone control, DMSO zero
Glucocorticoid receptor (Homo sapiens), sequence (P04150 whole entry, looked up): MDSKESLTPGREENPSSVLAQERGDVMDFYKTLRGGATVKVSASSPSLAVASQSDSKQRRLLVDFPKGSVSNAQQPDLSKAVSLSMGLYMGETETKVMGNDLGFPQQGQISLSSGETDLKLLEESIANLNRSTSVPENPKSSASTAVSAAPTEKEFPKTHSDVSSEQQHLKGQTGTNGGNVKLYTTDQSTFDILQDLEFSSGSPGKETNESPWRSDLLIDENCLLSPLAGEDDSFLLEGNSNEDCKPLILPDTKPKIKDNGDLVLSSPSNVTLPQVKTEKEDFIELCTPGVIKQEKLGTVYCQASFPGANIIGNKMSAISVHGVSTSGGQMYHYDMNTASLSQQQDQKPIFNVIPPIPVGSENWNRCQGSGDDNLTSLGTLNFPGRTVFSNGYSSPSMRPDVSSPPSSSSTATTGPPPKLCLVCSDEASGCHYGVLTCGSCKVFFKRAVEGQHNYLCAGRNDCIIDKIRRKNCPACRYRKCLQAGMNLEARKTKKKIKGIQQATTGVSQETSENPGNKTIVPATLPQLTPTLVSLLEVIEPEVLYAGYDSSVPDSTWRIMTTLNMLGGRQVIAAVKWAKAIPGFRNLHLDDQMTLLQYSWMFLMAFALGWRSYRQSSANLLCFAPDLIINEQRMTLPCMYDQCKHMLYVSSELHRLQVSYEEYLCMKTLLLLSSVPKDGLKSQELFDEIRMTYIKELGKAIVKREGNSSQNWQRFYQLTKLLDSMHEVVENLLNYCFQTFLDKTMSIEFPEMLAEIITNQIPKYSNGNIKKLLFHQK
Procedure, shortened: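 Cells were plated and rested 3-5 h at 37 C, compounds were added in titration and incubated 18 h, then CCF4 substrate was loaded for 2 h at RT before reading blue/green fluorescence. EC50 came from Hill-equation fitting.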

[8] = molecular target: Glucocorticoid receptor (Homo sapiens) (UniProt P04150); assay: qHTS assay for small molecule antagonists of glucocorticoid receptor signaling (AID 588533; active = well fitted inhibition curve with a large enough effect in the signal ratio, with a control signal flat, not every such curve was filed as active; the % refers to the signal ratio)
Procedure, shortened: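 Antagonist-mode qHTS: compound titrations added to GRE-bla HeLa cells, then dexamethasone 2 nM final; 18 h, 37 C. CCF4 FRET fluorescence normalized to dexamethasone and DMSO; IC50 from Hill fit.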

[9] = molecular target: Peroxisome proliferator-activated receptor delta (Homo sapiens) (UniProt Q03181); assay: qHTS assay for small molecule agonists of peroxisome proliferator-activated receptor delta signaling (AID 588534; calls by dose curve)
Peroxisome proliferator-activated receptor delta (Homo sapiens), sequence (Q03181 whole entry, looked up): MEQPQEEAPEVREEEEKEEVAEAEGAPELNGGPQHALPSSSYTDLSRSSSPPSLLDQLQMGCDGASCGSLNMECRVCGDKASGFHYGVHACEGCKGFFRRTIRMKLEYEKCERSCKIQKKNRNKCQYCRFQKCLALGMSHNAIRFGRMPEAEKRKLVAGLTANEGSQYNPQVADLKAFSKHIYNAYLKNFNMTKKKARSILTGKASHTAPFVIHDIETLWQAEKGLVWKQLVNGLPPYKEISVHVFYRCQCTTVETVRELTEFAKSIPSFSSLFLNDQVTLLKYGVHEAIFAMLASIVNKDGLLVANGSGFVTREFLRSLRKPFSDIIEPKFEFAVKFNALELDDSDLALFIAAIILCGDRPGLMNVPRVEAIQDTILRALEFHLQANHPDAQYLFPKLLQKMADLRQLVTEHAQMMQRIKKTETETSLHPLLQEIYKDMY
Procedure, shortened: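 Fluorescence from CCF4 substrate cleavage by beta-lactamase reporter, read 2 hrs at RT, measured agonist activity. Compounds were tested with 18 hrs exposure at 37 C. Concentration-response data fitted to Hill equation.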

[10] = qHTS assay for small molecule antagonists of peroxisome proliferator-activated receptor delta signaling (AID 588535; active = well fitted inhibition curve with a large enough effect in the signal ratio, with a control signal flat, not every such curve was filed as active; the % refers to the signal ratio;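 as to max response: cells co-treated with a PPAR-delta agonist as stimulator during compound exposure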); details: HEK293T PPARd-UAS-bla, beta-lactamase FRET ratio, 18 h; 460 nm channel
Procedure, shortened: (§1)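 Antagonist-mode beta-lactamase reporter (GeneBLAzer PPAR-delta-UAS-bla) in HEK293T cells, 2% charcoal/dextran FBS, 4000 cells/well. Compound titrations, 18 h at 37 C; CCF4 ratio read, IC50 and efficacy from Hill fits.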

[11] = molecular target: Peroxisome proliferator-activated receptor delta (Homo sapiens) (UniProt Q03181); assay: as above
Procedure, shortened: as §1

[12] = molecular target: Peroxisome proliferator-activated receptor gamma (Homo sapiens) (UniProt P37231); assay: qHTS assay for small molecule agonists of peroxisome proliferator-activated receptor gamma signaling (AID 588536; active = well fitted curve in the direction sought with a large enough effect in the signal ratio, with a control signal flat, not every such curve was filed as active; the % refers to the signal ratio)
Peroxisome proliferator-activated receptor gamma (Homo sapiens), sequence (P37231 whole entry, looked up): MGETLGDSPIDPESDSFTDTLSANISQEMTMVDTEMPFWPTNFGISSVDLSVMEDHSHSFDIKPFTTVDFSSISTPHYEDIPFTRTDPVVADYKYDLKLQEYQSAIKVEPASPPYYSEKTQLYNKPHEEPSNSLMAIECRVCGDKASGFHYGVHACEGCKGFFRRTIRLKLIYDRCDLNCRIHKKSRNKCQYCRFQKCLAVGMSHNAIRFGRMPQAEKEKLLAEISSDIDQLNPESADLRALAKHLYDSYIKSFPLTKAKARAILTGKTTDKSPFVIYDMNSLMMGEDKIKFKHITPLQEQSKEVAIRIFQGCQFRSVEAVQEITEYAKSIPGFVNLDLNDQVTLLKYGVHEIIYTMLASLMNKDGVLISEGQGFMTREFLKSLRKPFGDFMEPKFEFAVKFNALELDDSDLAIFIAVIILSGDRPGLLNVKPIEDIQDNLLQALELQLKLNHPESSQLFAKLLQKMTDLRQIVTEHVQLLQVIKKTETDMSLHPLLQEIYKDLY
Procedure, shortened: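 HEK293 UAS-bla reporter line, 1% charcoal/dextran FBS; titration, 16 h, 37 C; CCF4 loading 2 h RT; fluorescence 460/530 nm. Normalized to rosiglitazone 2 uM = 100%, DMSO = 0%.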

[13] = molecular target: Vitamin D3 receptor (Homo sapiens) (UniProt P11473); assay: qHTS assay for small molecule antagonists of vitamin D receptor signaling (AID 588541; calls by dose curve;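 also: receptor activated by calcitriol during compound treatment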)
Vitamin D3 receptor (Homo sapiens), sequence (P11473 whole entry, looked up): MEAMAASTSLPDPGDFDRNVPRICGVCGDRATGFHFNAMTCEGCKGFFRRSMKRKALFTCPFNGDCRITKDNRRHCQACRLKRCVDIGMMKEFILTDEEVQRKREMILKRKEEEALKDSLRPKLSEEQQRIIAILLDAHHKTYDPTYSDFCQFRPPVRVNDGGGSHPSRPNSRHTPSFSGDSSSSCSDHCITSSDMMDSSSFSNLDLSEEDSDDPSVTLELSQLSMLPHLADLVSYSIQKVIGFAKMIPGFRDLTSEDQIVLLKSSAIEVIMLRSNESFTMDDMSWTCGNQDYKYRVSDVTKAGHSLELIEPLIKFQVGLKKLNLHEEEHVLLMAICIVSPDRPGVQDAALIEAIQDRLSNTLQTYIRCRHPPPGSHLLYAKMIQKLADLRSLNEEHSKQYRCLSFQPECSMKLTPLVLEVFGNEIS
Procedure, shortened: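 VDR-UAS-bla HEK293T cells in 2% charcoal-stripped FBS were stimulated with 1-alpha,25-dihydroxyvitamin D3 (3 nM final) plus compound for 16 h at 37 C. The beta-lactamase CCF4 readout was normalized to 50 nM agonist and DMSO, and Hill fits gave IC50.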

[14] = molecular target: Vitamin D3 receptor (Homo sapiens) (UniProt P11473); assay: qHTS assay for small molecule agonists of vitamin D receptor signaling (AID 588543; calls by dose curve)
Procedure, shortened: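 GeneBLAzer VDR-UAS-bla HEK293T cells in 2% charcoal-stripped FBS medium were dosed with compound titrations for 16 h at 37 °C; CCF4 β-lactamase readout (405 nm ex, 460/530 nm em). EC50 and efficacy from Hill fits, normalized to 50 nM calcitriol (100%) and DMSO (0%).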

[15] = qHTS assay for small molecule agonists of the antioxidant response element (ARE) signaling pathway (AID 651741; active = well fitted activation curve with a large enough effect in the signal ratio; the % refers to the signal ratio; also: potency is read from the fitted curve at half-maximal effect)
Procedure, shortened: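 CellSensor ARE-bla HepG2 cells (2,000/well) carrying ARE-driven beta-lactamase, exposed 16 h at 37 C. LiveBLAzer B/G FRET substrate added for 2 h at room temperature; fluorescence intensity read.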

[16] = qHTS assay for small molecule activators of the nuclear factor-kappa B (NF-kB) signaling pathway (AID 651749; active = well fitted activation curve with a large enough effect in the signal ratio; the % refers to the signal ratio); details: NF-kB-bla ME-180 cells, beta-lactamase FRET ratio, 16 h; stronger effect = higher value
Procedure, shortened: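 NF-kB-bla ME-180 cells carrying a beta-lactamase reporter under an NF-kB response element, 2,000 cells/well, exposed to compound for 16 hr at 37C; FRET-based beta-lactamase fluorescence read-out of pathway activation.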

[17] = Cell Viability - N2a (AID 540); details: N2a mouse neuroblastoma cell viability; activity change, negative = cytotoxicity: at 92.2 µM (top of the series);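 also: cells exposed to compound for 40 h at 37 °C; nearly all actives have a fitted effect of over 45% in size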
Procedure, shortened: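 Luminescent ATP signal (CellTiter-Glo, 20 min at room temperature) served as the viability read-out after N2a cells were treated with compounds for 40 hours at 37 °C. Concentration-response data were fitted to the Hill equation for AC50.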

[18] = MultiTox-Fluor Cytotoxicity Assay - LYMP1-001 - Live Cells (AID 947)
[19] = Cell Viability - LYMP1-002 - Assay at 40 hr (AID 994); also: nearly all actives have a fitted effect of over 60% in size
Procedure, shortened: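 Luminescent ATP signal served as the viability readout, with decreases taken as toxicity. Cells were treated with compounds across a concentration range for 40 hours at 37 C, and AC50 values came from standard Hill modeling.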

[20] = molecular target: Peroxisome proliferator-activated receptor gamma (Homo sapiens) (UniProt P37231); assay: qHTS assay for small molecule antagonists of peroxisome proliferator-activated receptor gamma signaling (AID 588537; active = well fitted inhibition curve with a large enough effect in the signal ratio, with a control signal flat, not every such curve was filed as active; the % refers to the signal ratio;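 also: reporter cells co-stimulated with 50 nM rosiglitazone agonist during compound treatment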)
Procedure, shortened: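 PPARγ-UAS-bla HEK293 cells (3000/well) in 1% charcoal/dextran-stripped FBS are treated with compound, then stimulated with 50 nM rosiglitazone for 16 h at 37 °C. Read-out is CCF4 β-lactamase fluorescence after 2 h at RT. IC50 comes from Hill fits normalised to rosiglitazone and DMSO.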

| Compound | Potency [1] | Potency [2] | Potency [3] | Potency [4] | Potency [5] | activation [6] | activation [7] | outcome [8] | outcome [9] | max response [10] | outcome [11] | outcome [12] | outcome [13] | outcome [14] | Potency [15] | activation [16] | Potency [17] | outcome [18] | Potency [19] | Potency [20] |
| --- | --- | --- | --- | --- | --- | --- | --- | --- | --- | --- | --- | --- | --- | --- | --- | --- | --- | --- | --- | --- |
| C=C(C)CCl | inactive | inactive | inactive | inactive | inactive | -1.8% (inactive) | 15.7% (inactive) | inactive | inactive | 2.33% | inactive | inactive | inactive | inactive | inactive | -0.185% (inactive) |  |  |  |  |
| ClP(Cl)(Cl)(Cl)Cl |  | inactive | inactive |  | inactive | -2.17% (inactive) | -4.5% (inactive) | inactive | inactive |  |  | inactive | inactive | inactive | inactive | -0.207% (inactive) | inactive | inactive | inactive |  |
| C=CC(=O)OCC(CC)CCCC (configuration not stated) | inactive | inactive | inactive | inactive |  |  | -0.1% (inactive) and -12.6% (inactive) | inactive |  | 10.4% and 11.2% | inactive | inactive |  | inactive | inactive |  |  |  | inactive | inactive |
| CCCBr | inactive | inactive |  | inactive | 0.355 µM (active) | -1.67% (inactive) | -1.9% (inactive) | inactive |  |  |  | inactive | inactive | inactive |  |  |  | inactive | inactive | inactive |
| CCCCNC(=O)n1c(NC(=O)OC)nc2ccccc21 |  | 5.01 µM (active) |  |  | inactive | -3.82% (inactive) and -0.311% (inactive) | -10.9% (inactive) |  |  |  |  | inactive | inactive |  | inactive | -0.565% (inactive) and 0.0154% (inactive) | inactive |  |  |  |
| c1ccc(OCC2CO2)cc1 (configuration not stated) | inactive | inactive |  | inactive |  |  | -7.97% (inactive) | inactive |  |  |  | inactive | inactive |  | inactive | 0.652% (inactive) | inactive |  | inactive |  |
| Cc1ccc(N)c(N)c1 | inactive | inactive | inactive |  |  |  | 0.413% (inactive) |  |  |  |  |  | inactive |  | 37.6 µM (active) |  |  |  |  |  |
| Oc1ccc(Cl)c(Cl)c1 | inactive |  | inactive | inactive |  |  |  |  | inactive | -12.5% | inactive |  | inactive | inactive |  |  |  | inactive | inactive | inactive |
| CCCCCCCCCCCCCl | inactive | inactive | inactive | inactive | inactive |  | 2.7% (inactive) | inactive |  | 10.4% | inactive | inactive |  |  |  |  |  |  |  | inactive |
| O=Cc1ccc2c(c1)OCO2 | inactive | inactive | inactive |  |  | 0.344% (inactive) | 1.67% (inactive) | inactive | inactive | -1.49% | inactive | inactive | inactive |  | inactive | -0.011% (inactive) | inactive | inactive | inactive |  |
| Nc1ccccc1-c1ccccc1 | inactive | inactive |  | inactive |  |  | -2.58% (inactive) | inactive | inactive |  |  | inactive | inactive |  | 42.2 µM (active) | -2.55% (inactive) | inactive |  |  |  |
